Source: PubChem BioAssay (several laboratories)
Compounds with a hit are over-represented: about 2.4% of the library has one in this group of screens.
ANO1 block: inhibitors of mouse TMEM16A calcium-activated chloride channel | Q8BHY3 | HEK293 TMEM16A/YFP iodide influx fluorescence, ionomycin | normalized B-score (activity score, 25-100; higher = stronger inhibition) at 10 µM | 1.2% of 310,000 active | AID 588511;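 active = ratio plate-corrected score three or more library SD toward inhibition, starting fluorescence score within five deviations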;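 note: score derived from kinetic fluorescence span divided by baseline fluorescence per well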
Target sequence (Q8BHY3 whole entry, looked up): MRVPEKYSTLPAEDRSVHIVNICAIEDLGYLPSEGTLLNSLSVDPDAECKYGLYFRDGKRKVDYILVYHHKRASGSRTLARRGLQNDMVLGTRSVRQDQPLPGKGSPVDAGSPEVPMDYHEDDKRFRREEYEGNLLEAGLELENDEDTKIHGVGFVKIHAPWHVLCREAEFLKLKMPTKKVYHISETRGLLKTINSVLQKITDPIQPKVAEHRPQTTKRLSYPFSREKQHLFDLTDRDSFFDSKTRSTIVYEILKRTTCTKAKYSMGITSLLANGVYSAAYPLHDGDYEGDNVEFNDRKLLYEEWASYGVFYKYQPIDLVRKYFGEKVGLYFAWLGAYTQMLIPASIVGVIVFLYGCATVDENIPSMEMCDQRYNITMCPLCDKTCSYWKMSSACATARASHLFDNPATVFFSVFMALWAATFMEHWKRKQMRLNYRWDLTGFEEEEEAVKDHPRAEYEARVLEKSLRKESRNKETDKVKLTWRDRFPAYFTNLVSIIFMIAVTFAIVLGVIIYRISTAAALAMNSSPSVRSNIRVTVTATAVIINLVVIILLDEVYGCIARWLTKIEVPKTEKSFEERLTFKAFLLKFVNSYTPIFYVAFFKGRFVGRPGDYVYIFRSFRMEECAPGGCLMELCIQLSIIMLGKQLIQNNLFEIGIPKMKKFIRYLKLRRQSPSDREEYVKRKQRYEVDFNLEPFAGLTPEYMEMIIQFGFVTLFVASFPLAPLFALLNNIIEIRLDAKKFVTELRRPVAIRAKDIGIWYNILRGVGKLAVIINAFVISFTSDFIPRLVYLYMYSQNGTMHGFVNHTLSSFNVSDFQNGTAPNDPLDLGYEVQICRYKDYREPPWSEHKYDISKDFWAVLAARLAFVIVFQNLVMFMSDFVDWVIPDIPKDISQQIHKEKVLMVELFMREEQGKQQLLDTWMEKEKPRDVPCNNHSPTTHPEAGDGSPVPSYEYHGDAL
CRFR2-BP antag: blocks CRF-induced signaling of the CRF-BP/CRF-R2 complex | inhibition, % at 11.8 µM | HEK293 CRF-R2/CRF-BP, CRF-induced calcium fluorescence | 0.59% of 350,000 active | AID 588475;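 active = inhibition of the ligand-induced calcium signal above about 50% at the single tested concentration, limit read from the data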
cardiac RTF act: increases calcium sensitivity of human cardiac regulated thin filaments. P19429+P45379. IANBD-labeled TnC RTF fluorescence at EC20 calcium; 0% EC20 calcium, 100% full calcium. activation, % at 7.2 µM. 0.24% of 340,000 active;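 active = activation above the mean over all tested compounds plus 3 SD, cut at about 30% in these data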;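 note: rise in fluorescence read as greater calcium sensitivity of cardiac thin filaments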
TMEM16A act: activates or potentiates the mouse TMEM16A chloride channel | Q8BHY3 | HEK293 TMEM16A/YFP-H148Q/I152L, iodide quench fluorescence; stronger effect = lower value | B-score at 10 µM | 0.3% of 340,000 active | AID 623877;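 active = fluorescence-ratio B-score plate-corrected deviation score at least 3 library SD below zero, with starting fluorescence score within 5 deviations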;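 note: channel opened by trigger with iodide after compound preincubation; score built on the fluorescence ratio of max minus min over baseline; more negative score means more quench and so TMEM16A activation or potentiation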
CRFR2-BP ag: CRF-BP/CRF-R2 complex agonism | 0.46% of 350,000 active | HEK293 CRF-R2/CRF-BP, calcium dye fluorescence (FLIPR); percent of saturating CRF peptide response | AID 588473 | activation, % at 13.2 µM;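 active = activation of at least 50%, plus an integration ratio under a set limit after plate pattern correction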;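 note: plate controls were neutral control wells without compound for no effect and CRF at EC100 for full effect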
Cardiac RTF inh: cardiac RTF calcium desensitization; P19429+P45379; IANBD-labeled cardiac RTF, Ca2+ fluorescence; inhibition, % at 7.15 µM; 0.12% of 340,000 active;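 active = inhibition above the mean inhibition of all tested compounds plus 3 SD, cut at about 17% in these data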;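 note: assay run at fixed EC70 calcium of 1.6 mM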
The depositor's hits bear a star; i = inactive; . = no result shown; + = active, no number.

SMILES | ANO1 block | CRFR2-BP antag | cardiac RTF act | TMEM16A act | CRFR2-BP ag | Cardiac RTF inh
Oc1c(N=Nc2ccccn2)ccc2ccccc12 | i | -91 | -1 | i | 99* | -2
CCN(c1ccc(N=Cc2c(O)n(Cc3ccc(OC)cc3)c(=O)c3ccccc23)cc1)C(C)C | . | -99 | 418* | i | 127* | -28
CC1(C)Oc2ccc(C(=O)NC3CCCC3)cc2N(CC(=O)N2CCOCC2)C1=O | i | 20 | -2 | i | 0 | 1
CCCNC(=O)CCn1cc(-c2ccc(OC)cc2)nc1-c1ccncc1 | i | 13 | 1 | i | 0 | -8
COc1cccc(N2CC(C(=O)Nc3nnc(SCCN4CCOCC4)s3)CC2=O)c1 (stereo not drawn) | i | -8 | -1 | i | 1 | 2
Cc1c(C(=O)Nc2c(C)n(C)n(-c3ccccc3)c2=O)oc2ccc(Cl)cc12 | i | -6 | -4 | i | 0 | 1
CCOc1ccccc1NC(=O)C(Sc1ccccc1)c1ccccc1 (stereo not drawn) | 100* | -10 | 0 | i | 5 | -10
COCCN(C(=O)CCC(=O)Nc1nccs1)C(C(=O)NCCC(C)C)c1ccc(OC)cc1 (stereo not drawn) | i | -3 | 0 | i | 1 | -10
FC(F)(F)c1cc(C(F)(F)F)c2ccc(N3CCN(c4ccc(Cl)cc4)CC3)nc2n1 | i | 4 | 1 | i | 0 | 1
Cc1nn(Cc2ccc(C(=O)NC(C)(C)C)o2)c(C)c1Br | 25* | -2 | 5 | i | -1 | -1
CC(=O)Nc1ccc(SCC(=O)c2cc(C)n(-c3ccccc3F)c2C)cc1 | i | -10 | 3 | i | -1 | 1
CN(Cc1ccccc1)c1ccc(C(CC(N)=O)NC(=O)c2ccc(Br)cc2)cc1[N+](=O)[O-] (stereo not drawn) | 25* | 13 | -12 | i | -2 | 1
CCCOc1cccc(-c2cc(C(=O)N/N=C/c3cccnc3)c3ccccc3n2)c1 | 25* | -7 | 6 | i | 2 | -8
O=C(CSc1ccc2c(c1)OCCO2)Nc1ccc(N2CCOCC2)cc1 | i | 3 | -1 | i | -7 | 2
CCOC(=O)CN1C(=O)/C(=C/c2c(F)cccc2Cl)Oc2ccccc21 | i | 16 | 3 | i | 1 | -1
O=C(CCCn1c(=O)[nH]c2cc(Cl)ccc2c1=O)NC1CCCCCC1 | 25* | -34 | -10 | i | -1 | 10
COc1ccc(C(=O)/C=C/C(=O)N(CC(=O)NC2CCCCC2)Cc2ccccc2)c(O)c1 | . | 27 | 14 | i | 35 | -8
C/C(=C/c1ccccc1)C(=O)N1CCC(C)CC1 | i | -1 | 11 | i | -2 | -9
Cc1ccc(-n2[nH]c(C)c(/C=N/Nc3ccc([N+](=O)[O-])cc3[N+](=O)[O-])c2=O)cc1C | 25* | 85* | -6 | i | 31 | -1
Cc1ccc(-c2cc(C(F)(F)F)n3ncc(C(=O)O)c3n2)cc1 | . | 7 | -1 | i | 0 | -3
CCn1nnnc1-c1ccc(OC)c(S(=O)(=O)NCCc2ccccc2)c1 | i | -6 | 1 | i | 0 | -10
COc1ccccc1NS(=O)(=O)c1cc(C(=O)NCCC(C)C)ccc1F | i | -87 | -1 | -9.5* | 85* | -2
Nc1ccc(S(=O)(=O)Nc2ccc(Cl)nn2)cc1 | i | 54* | -3 | i | -1 | -10
CC(=O)c1cc(-c2ccccc2)n(CCC(=O)NC(C)(C)C)c1C | i | -42 | -5 | i | -2 | -7
O=C1CC(N(CCc2ccccc2)C(=S)Nc2cc(Cl)ccc2Cl)C(=O)N1c1c(Cl)cccc1Cl (stereo not drawn) | i | -6 | 9 | i | 2 | 3
SMILES | ANO1 block | CRFR2-BP antag | cardiac RTF act | TMEM16A act | CRFR2-BP ag | Cardiac RTF inh
Cc1ccc(C)c(C2=NNC(=O)CC2)c1 | i | -5 | 20 | i | 0 | -10
Cc1ccc(NC(=O)N2CCCCCC2)c(C)c1 | i | 0 | -2 | i | -1 | -10
CCOc1ccc(-c2nc(C#N)c(NCc3ccc4c(c3)OCO4)o2)cc1 | i | 7 | 0 | i | -2 | -4
CCCn1nc(C(=O)Nc2cc(S(=O)(=O)Nc3ccc(OC)cc3)ccc2O)c2ccccc2c1=O | . | 54* | -3 | i | -1 | 2
CCCOc1ccc(-c2c(C(=O)N/N=C/c3ccncc3)nnn2-c2nonc2N)cc1 | i | -28 | -3 | -6.8* | 0 | 2
COCC(=O)NNS(=O)(=O)c1ccccc1[N+](=O)[O-] | i | 4 | 4 | i | 4 | -4
COc1ccc2nc(N3CCC(O)CC3)c(C#N)cc2c1 | i | 7 | 11 | i | 52* | -10
Cc1ccc(C(=O)COC(=O)CCN2C(=O)C3C4C=CC(C5CC45)C3C2=O)cc1 (stereo not drawn) | i | 91* | 5 | i | -3 | 0
Fc1ccc(C(CCCn2nnc(-c3cccnc3)n2)c2ccc(F)cc2)cc1 | 100* | -1 | -2 | i | 1 | 6
O=C(NC(Cc1ccccc1)c1nc2ccccc2[nH]1)c1ccc(Cl)c([N+](=O)[O-])c1 (stereo not drawn) | i | 76* | -5 | i | 0 | -9
Cc1c(N=C2N=C(NC(=O)NC(C)(C)C)c3ccccc32)c(=O)n(-c2ccccc2)n1C | i | 23 | -3 | i | -2 | 2
COC(=O)c1sc(NC(=O)c2ccc([N+](=O)[O-])o2)c(C#N)c1C | i | 74* | -3 | i | 41 | 3
Cc1nn(C)c(C)c1N1C(=O)c2cccc3c(N)ccc(c23)C1=O | i | -398 | + | i | 330* | i
Cc1cc(O)ccc1Nc1nc(-c2cccs2)cs1 | i | 22 | 2 | i | 0 | 3
O=C(NCC(=O)N(c1ccccc1)C(C(=O)NC1CCCC1)c1ccncc1)c1ccco1 (stereo not drawn) | i | 12 | -5 | -16* | 0 | 4
CCn1c(/C=C/c2c[nH]c3ccccc23)nc2ccccc2c1=O | i | 7 | -5 | i | -2 | -4
Cc1ccc2nc(N3CCN(S(=O)(=O)c4ccc5c(c4)OCCO5)CC3)c(C#N)cc2c1 | i | -24 | 1 | i | 1 | -9
Cc1cc(=O)n2[nH]c(Nc3cccc(Cl)c3)nc2n1 | i | -13 | 3 | i | 116* | -2
Cc1sc(NC(=O)c2sc3nc4c(C)cccc4cc3c2N)c(C#N)c1C | i | -164 | 2 | i | 88* | -10
S=C(NCCc1ccccc1)N1CCC2CC1c1c(Cl)cccc12 (stereo not drawn) | . | 51* | . | . | 2 | .
